Assay results published in PubChem BioAssay.
Active and inactive are the calls of the source. No rule for the calls is given here.

Assay: inhibition of 3D7 malaria parasite growth – strain 3D7 (AID 2306);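 also: 0% = DMSO wells and 100% = chloroquine plus artemisinin control wells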
Conditions: P. falciparum 3D7 erythrocytic growth, LDH absorbance, 72 h; at 2 µM; hits give high values

Growth inhibition, active:
CC(C)(C)c1ccc(NC(=O)c2ccc(CN3CCCN(Cc4cccc(Cl)c4)CC3)cc2)cc1 96%
CC1(C)[C@H]2CC[C@@H](CNc3nc(NCCc4cnc[nH]4)nc(Nc4ccc5c(c4)OCO5)n3)[C@@H]1C2 101%
Cc1cc(C2CCN(CCCCNC(=O)c3ccc(NC(=O)c4ccc(Cl)cc4)cc3)CC2)c(C)cc1OCc1ccccn1 96%
Oc1ccc(CCCNc2nc(NCc3ccccc3-c3ccccc3)nc(NC3CCNCC3)n2)cc1 97%
CCC(=Cc1cccc([N+](=O)[O-])c1)C(=O)NCC1CCN(c2nc(N)c3cc(OC)c(OC)cc3n2)CC1 101%
NCCCCc1c(-c2ccc(Cl)c(Cl)c2)[nH]c2ccc(Cl)cc12 97%
CCCCN(C(=O)c1ccccc1C)c1nnc(-c2ccccc2C)s1 92%
Cc1cccc2[nH]c(-c3ccc(-c4cccc(NC(=O)COc5ccccc5C(N)=O)c4)s3)nc12 99%
COc1ccc2nccc([C@@H](O)CN3CCC(NC(=O)c4nc(Cl)c(Cl)c(N)c4Cl)CC3)c2c1 87%
Cc1cc(N2CCCC2)nc(Nc2ccc(NC(=O)c3ccc(Br)o3)cc2)n1 99%
Cn1c(=N)cc(-c2ccc(Br)cc2)c2c(=O)[nH]c(N)nc21 80%
CCC(C)(C)NC(=O)C(c1cccc(OC)c1)N(C(=O)CNC(=O)c1cccs1)c1ccc2c(c1)OCCO2 (stereo not given) 100%
Oc1ccccc1CCNCC1CCc2ccccc2C1 (stereo not given) 98%
COc1ccc2nccc([C@@H](O)CN3CCC(NCc4ccc(OC)c(NC=O)c4)CC3)c2c1 97%
CCCN(Cc1ccc(OCC)cc1)Cc1cc(=O)c2cc(Cl)ccc2[nH]1 82%
COc1cc(NCCCCCNc2cc(Cl)nc3ccccc23)nc2ccccc12 103%
FC(F)(F)c1ccc2nc(-c3cccc(-c4cccc(CN5CCN(c6ccncc6)CC5)c4)c3)[nH]c2c1 100%
CN1CCN(CCCN(Cc2csc(-c3ccc(CNCc4ccccc4)cc3)n2)S(=O)(=O)c2ccccc2)CC1 99%
O=S1(=O)NC2(CCN(CCc3ccc(Cl)cc3)CC2)Nc2cc(F)cc(F)c21 86%
O=C(NCCCN1CCCC1=O)c1cnc(N2CCC(Oc3ccccc3)CC2)c(Cl)c1 97%
COc1ccc(C(=O)Nc2cc(Br)c3c(c2)CNCC3)cc1Br 97%
NC(Cc1ccc(Cl)cc1)=NCCN1CCCCCC1 93%
CC1CCCC(NC(=O)CCOc2ccccc2)C1 (stereo not given) 96%
Cc1noc(-c2ccc(NC[C@@H](C)NC[C@H](O)c3cccc(Cl)c3)cc2)n1 97%
COc1ccc(NC(=O)Nc2cccc(-c3ccncc3)c2)cc1N1CCN(C)CC1 98%
Cc1cc(N2CCCN(CC3CCCCC3)CC2)nc(Nc2ccc(Br)cc2)n1 95%
CCCNCc1ccc(-c2ccc(CN(CCOC)C(=O)c3cscn3)cc2)nc1 99%
CC(=O)Nc1ccc(Cl)c(Cl)c1 95%
O=C(Nc1ccc(CN2CCCCC2)cc1)c1ccc(COc2ccc([N+](=O)[O-])cc2)o1 86%
CCOc1ccc(/C=C/C(=O)Nc2cccc3c2CCN(C)C3)cc1 92%
Cc1cc(NN=Cc2ccc(F)cc2)c2cccc(C)c2n1 100%
COc1ccc(CNC(=O)c2cnc3c(O)cccc3c2Nc2cccc(NC(=O)c3ccc(F)cc3)c2)cc1 91%
CCCCOc1cc2[nH]cc(C(=O)OCC)c(=O)c2cc1OCCCC 97%
OC(Cn1ccnc1)(c1ccc(Cl)cc1Cl)C1CCCCC1 (stereo not given) 98%
O=C(c1cccs1)N1CCN(c2ccc([N+](=O)[O-])c(NC3CC3)c2)CC1 100%
CC(=O)Nc1cccc(C(=O)Nc2cccc(-c3ccc(-c4nc5ccc(F)cc5[nH]4)s3)c2)c1 94%
C=C1C[C@@H](n2cnc3c(NC(=O)c4ccccc4)ncnc32)[C@@H](F)[C@@H]1OC(c1ccccc1)(c1ccccc1)c1ccccc1 98%
CS(=O)(=O)Nc1ccc2[nH]cc(C3CCN(CC4CCC(NC(=O)/C=C/c5ccc(Cl)c(Cl)c5)CC4)CC3)c2n1 (stereo not given) 99%
CN1CCN(c2ccnc3ccc(NC(=O)Nc4ccc(-c5ccccc5)cc4)cc23)CC1 99%
CCC[C@@H]([C@@H](CC(C)C)C(=O)N[C@@H](CCCCNC(=O)c1ccccn1)C(=O)Nc1nccs1)N(O)C=O 101%
